# Laboratory results taken from ChEMBL document CHEMBL3988442, “University of Dundee, Small-Polar-MMV Screening Library” (2021).
# Hit rate of the full screen: of about 48,000 compounds, about 13,000 (27%) showed an effect of 50% or more. The list shows a part of the results.
# Test system: Wolbachia pipientis
# Test: Anti-Wolbachia Cell-Based Screen
# Format: functional
# Set-up: scale not given: in the data most compounds retested in dose-response had high values
# Conditions: 5 µM
row,Structure (SMILES),Percent Effect [%]
1,c1cnc(Nc2cncc(C3CCCN(c4cnccn4)C3)n2)nc1 (stereo unspecified),136.5
2,COC(=O)c1ccc(N2CCN(CC(=O)NC(N)=O)C(C)C2)cc1 (stereo unspecified),126.9
3,NC(=O)NC(=O)Cn1ccc2sccc2c1=O,-7.139
4,CCOC(=O)[C@]12CCCN(Cc3ccco3)C[C@H]1CN(S(C)(=O)=O)C2.O=C(O)C(F)(F)F,113.6
5,c1ccc(-c2nc(CCNc3nnc(C4CCC4)o3)no2)cc1,-25.81
6,Cc1cccc(-n2nc(CC(C)C)nc2CCCC(N)=O)c1,10.56
7,CC(C)OCCS(=O)(=O)c1ccccc1C#N,-1.71
8,CC(C)NC(=O)[C@@H]1CN(C)C[C@]12COc1ccc(F)cc1C2=O,126.3
9,CCOc1ncccc1NC(=O)c1cc(C)c(C)s1,7.979
10,COCCOc1ccc(NC(=O)N2CCCC2c2ccsc2)cn1 (stereo unspecified),-8.185
11,CN(CCc1ccccn1)C(=O)C1Cc2ccccc2CN1C (stereo unspecified),6.694
12,CC(C)OCCOCc1cccc(NC(=O)NCc2cnn(C)c2)c1,2.629
13,Cc1ccc(Oc2ccc(NC(=O)NCC3CCOC3)cn2)cc1C (stereo unspecified),-4.291
14,O=C(c1cscn1)N1CC[C@H]2[C@@H]1CCC(=O)N2c1ccccc1,5.214
15,O=C([C@@H]1CCCO1)N1CCN(Cc2ccncc2)c2ncccc2C1,98.82
16,c1ccc(C2CCCCN2Cc2nc(-c3cnccn3)no2)nc1 (stereo unspecified),12.62
17,NC(=O)c1csc(N2CCCC(c3nc4ccccc4[nH]3)C2)n1 (stereo unspecified),1.485
18,O=C1C[C@H]2CC[C@@H](CN1)N2C(=O)CCCc1ccc(Cl)cc1,109.6
19,N#Cc1cccc(CN2C[C@@H](F)[C@@H](OCc3nc4cnccc4[nH]3)C2)c1,-8.923
20,CC(C)(C)c1noc(-c2nc3c([nH]2)CCCNC3=O)n1,2.046
21,O=C(NC1CCCCC1)N1C[C@H]2CN(c3cnccn3)C[C@@]2(C(=O)O)C1,-17.1
22,CC(c1ncc(-c2ccccc2)o1)N1CCN(C(=O)C(C)(C)C)CC1 (stereo unspecified),102.5
23,Cc1cnn(Cc2cc(F)ccc2F)c1NC(=O)C1CCOCC1,-4.081
24,Cc1cc(C)n(C2CCCN(C(=O)c3cc(C4CC4)on3)C2)n1 (stereo unspecified),8.092
25,CCc1noc(C)c1C(=O)N1CCCN(Cc2cscn2)CC1,149
26,CC(C)Oc1ncccc1CNC(=O)c1ccco1,7.44

row,Structure (SMILES),Percent Effect [%]
1,CCOC(=O)[C@]12CCCN(Cc3nccs3)C[C@H]1CN(CCN(C)C)C2.O=C(O)C(F)(F)F.O=C(O)C(F)(F)F.O=C(O)C(F)(F)F,8.148
2,CNC(=O)C1CCCCN1C(=O)c1sc(-c2ccc(C)o2)nc1C (stereo unspecified),8.745
3,CC(C)c1noc(CN2CCN(C(=O)c3cc(Cl)ccc3F)CC2)n1,113.5
4,Cc1nc(C2CCCN(C(=O)c3sc(C)nc3C)C2)no1 (stereo unspecified),-10.94
5,COc1cc(CNC2CCN(c3ccccc3)C2)cc(OC)c1OC (stereo unspecified),0.4794
6,CC(c1nc(C2CC2)no1)N1CCC(NS(=O)(=O)c2cccs2)CC1 (stereo unspecified),7.931
7,Cn1cccc1C(=O)NC[C@H]1C[C@@H]2CN(C(=O)c3ccco3)C[C@@H]2O1,102.1
8,O=C(COc1ccc2c(c1)CCCC2=O)NCc1ccco1,5.581
9,CS(=O)(=O)c1ccc2c(c1)nc1n2[C@@H](CNCc2cccnc2)COC1,6.164
10,Cc1nc(C2CCCNC2)cc(N(C)CCc2ccccc2)n1 (stereo unspecified),1.735
11,O=C(NCCCN1CCOCC1)Nc1cnc2cc(Cl)ccc2c1O,-16.9
12,COc1cc(N2CC[C@H]3O[C@@H](C(=O)NC4CCCC4)CC[C@H]32)ncn1.O=C(O)C(F)(F)F,90.73
13,COc1cc(NC(=O)N(C)CC2CC2)ncn1,-6.401
14,COCCN1C(=O)CC[C@@H]2[C@H]1CCN2Cc1ccc(C)s1.O=C(O)C(F)(F)F,3.422
15,CN(C)C(C)(C)CNC(=O)C(C)(C)c1ccccc1F,-19.41
16,Cc1cc(NC(=O)NCC(C(C)C)N2CCOCC2)n(C)n1 (stereo unspecified),115.8
17,Cc1ncsc1-c1cc(C(=O)NCCO)ccn1,109.9
18,CN1CCN(C(CNC(=O)CCn2cccn2)c2cccs2)CC1 (stereo unspecified),11.34
19,Cc1cc(C)n(C2CCCN(C(=O)CN(C)C3CC3)C2)n1 (stereo unspecified),-13.37
20,COc1ccc(CN2CC[C@@H](N)[C@@H](OC)C2)cc1Cn1cncn1,18.6
21,CN(C)c1ncnc2c1CCN(c1ccccc1)CC2,9.479
22,Cc1ccc(CSc2nc(N)cc(NCC(=O)N3CCNCC3)n2)cc1,0.4693
23,COCCN(Cc1ccc(C)o1)C(=O)Nc1nnc2ccccn12,-21.85
24,CN(CCNC(=O)N1CCN(Cc2ccon2)CC1)C1CCCC1,-5.523
25,Cc1ccc(C)c2c(O)cc(CNCC(N)=O)nc12,-7.963
26,CCn1nc(C(=O)N2CCCC(n3cncn3)C2)ccc1=O (stereo unspecified),-5.268

row,Structure (SMILES),Percent Effect [%]
1,CC(C)N1[C@@H](C(=O)NCC2CC2)C[C@@H]2CN(Cc3ccco3)C[C@@H]21,96.03
2,Cc1ccc(CNC(=O)c2c[nH]nc2NC(=O)COCC2CC2)cc1,-19.21
3,Cc1sc2nc(C(F)(F)F)nc(N3CCN(C)CC3)c2c1C,8.571
4,Cc1nn(C)c(C)c1C1CCCN1C(=O)c1nccnc1N (stereo unspecified),101
5,O=C(Cn1cc(C(=O)O)ccc1=O)Nc1ccc(F)cc1Cl,-4.302
6,CN(Cc1cc(-c2cccnc2)no1)C(=O)c1cccn1C,-14.42
7,N[C@@H](C(=O)N1CCN(c2ccccc2Cl)C(=O)C1)c1ccccc1,1.545
8,COCC1CCN(CCCc2cccc(OC)c2)CC1,-10.46
9,Cc1cc(F)c2c(c1)CCCN2Cc1nc2c(cnn2C)c(=O)[nH]1,-12.02
10,CC(C)(C)c1nnc(CNc2c(F)cccc2-n2cccn2)o1,-0.1409
11,CCS(=O)(=O)N1C[C@H]2CC[C@@]3(N=C(C)N(CC(C)C)C3=O)[C@H]2C1,17.11
12,CN(C)c1ccc(C(=O)N2CCCC(n3cncn3)C2)nn1 (stereo unspecified),102.9
13,c1coc(-c2[nH]c3ncccc3c2CN2CCCOCC2)c1,122.9
14,Cc1ccc(Nc2nccc(C3CN(CC(N)=O)C3)n2)nc1,-11.37
15,Cc1cc(NCc2ccc(N3CCNC(=O)C3)cc2)nc(C)n1,3.077
16,O=C(O)C(F)(F)F.O=C(O)C(F)(F)F.O=c1ccc2c(n1Cc1cccnc1)CCN(Cc1ccoc1)CC2,110
17,CCN1CC(NC(=O)Nc2nc(C)n(C(C)C)n2)CC1=O (stereo unspecified),-13.6
18,Cc1cc(C)n(Cc2ccc(-c3noc(C(=O)NCCCO)n3)cc2)n1,113.7
19,CCC(=O)NCC(=O)NCC(C)(C)c1cccc(Br)c1,13.04
20,Cc1nc(O)cc(CCNC(=O)CN2CCCCCC2)n1,-0.8715
21,Cc1ccc(CNc2ccc(N3CCC(CO)CC3)cn2)o1,-69.41
22,Oc1ccc(-c2c(-c3ccccc3)ncn2C[C@H]2CCCN2)cc1,-6.352
23,CC1CN(C)CCN1C(=O)c1ccc(-n2cnnc2)cc1 (stereo unspecified),-8.678
24,CNC(=O)c1ccc(=O)n(Cc2csc(C(C)(C)C)n2)c1,14.6
25,OC(CN1CCN(c2ncccn2)CC1)c1cccc(F)c1 (stereo unspecified),-12.81
26,CC(C)(C)n1cc(C(=O)N2CCN(Cc3ccccc3F)CC2)cn1,-9.517

row,Structure (SMILES),Percent Effect [%]
1,O=C(c1coc(-c2ccccc2)n1)N1CCCCC1,-26.2
2,COc1cc(C#N)ccc1OCCN1CCC(n2ccnc2)CC1,7.917
3,CCOc1ccc(SCCNS(=O)(=O)CC)cc1,37.47
4,CC(C)c1cc(N[C@H](C(N)=O)C(C)C)n2nccc2n1,-22.97
5,CC(NC(N)=O)C(=O)NCc1ccc(Br)c(F)c1 (stereo unspecified),-7.533
6,CN1CCC(Cc2noc(-c3cn(Cc4ccccc4Cl)nn3)n2)CC1,21.53
7,CC(C)(C)C(O)CN1CCN(CC(=O)NCC(F)(F)F)CC1 (stereo unspecified),8.391
8,COc1ccc(CC(=O)N(C)c2cccnc2N(C)C)c(Cl)c1,3.868
9,CCCNC(=O)CN1CCOC(CC)C1 (stereo unspecified),-15.19
10,O=C(Cc1ccccc1)NCCNCc1cccc(O)c1,87.97
11,Cn1cc(CN2CCc3c(nnn3C)C2COCc2ccccc2)cn1.O=C(O)C(F)(F)F (stereo unspecified),-8.957
12,Cn1cc(CN2CCCC3(CCN(C(=O)c4ccccn4)C3)C2)cn1.O=C(O)C(F)(F)F.O=C(O)C(F)(F)F.O=C(O)C(F)(F)F (stereo unspecified),5.668
13,O=C(O)C(F)(F)F.c1cncc(N2CCCn3nnc(COCC4CC4)c3C2)c1,122.7
14,Cc1cc(C)c2[nH]c(=O)c(CN3CCCC(O)(CO)C3)cc2c1 (stereo unspecified),-6.012
15,CCN(CC)CC(=O)N(C)C(c1cccc(F)c1)c1ccccn1 (stereo unspecified),97.45
16,Cc1nc(CN(C)C2CCN(CCc3ccccn3)C2)no1 (stereo unspecified),113.1
17,CCc1ccc(C2CC(=O)Nc3c2c(=O)n(C)c2ncnn32)cc1 (stereo unspecified),109.5
18,COCC(=O)N1CCC2(CCN(Cc3ccc(C)cc3)CC2)CC1.O=C(O)C(F)(F)F,-3.723
19,CN1C(=O)CC(C(=O)O)C12CCN(Cc1ccc(Cl)c(F)c1)CC2 (stereo unspecified),-9.63
20,CC(C)SCC(=O)N1CCc2c(nc(N(C)C)nc2N(C)C)C1,-6.369
21,CCOc1ccc(CNCc2ccc(C(=O)NC)cc2)cc1OCC,-3.882
22,Cc1cc(NCC(=O)NCC(F)(F)F)nc(-c2ccncc2)n1,6.905
23,O=C(NCc1cccc(F)c1)c1cccc(C(=O)N2CCCC2)n1,8.268
